Source: PubChem BioAssay
Compounds with a hit are over-represented: about 3.6% of the library has one in this group of screens.
D1 ag: agonists of human D1 dopamine receptor. P21728. HEK293 T-REx D1 cells, calcium flux, agonist mode. activation, % at 2 µM. hit rate 1% among 360,000
Target sequence (P21728 whole entry, looked up): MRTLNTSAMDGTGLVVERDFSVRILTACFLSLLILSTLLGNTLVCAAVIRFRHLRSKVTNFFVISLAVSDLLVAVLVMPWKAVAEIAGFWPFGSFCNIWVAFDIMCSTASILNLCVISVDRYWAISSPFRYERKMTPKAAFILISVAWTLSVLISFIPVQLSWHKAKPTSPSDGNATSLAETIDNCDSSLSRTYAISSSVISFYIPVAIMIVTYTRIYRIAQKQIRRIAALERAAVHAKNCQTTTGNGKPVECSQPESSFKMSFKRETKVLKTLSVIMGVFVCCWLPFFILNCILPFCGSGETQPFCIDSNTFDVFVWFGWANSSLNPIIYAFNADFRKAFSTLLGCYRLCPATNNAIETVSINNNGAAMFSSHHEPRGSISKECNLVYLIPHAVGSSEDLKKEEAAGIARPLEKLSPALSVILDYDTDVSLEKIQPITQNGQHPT
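Tetracycline-induced HEK293 TREx D1 cells, force-coupled to calcium signalling, were dye-loaded with a no-wash calcium kit. Compound was pin-added after a 10 s baseline. Fluorescence was read kinetically at 1 cycle/s for 180 s, with calcium rises flagged as agonism.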
D1 antagonist: antagonists of human D1 dopamine receptor; hit rate 3.2% among 360,000; HEK293 TREx D1 cells, calcium flux, dopamine EC80; stronger effect = lower value; AID 504652; activity change, negative = inhibition, % at 10 µM; in the data active means activity change below about -30%
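Inducible Hek293 Trex D1 cells (tetracycline, overnight, 30 C). Calcium dye 30–90 min RT. Antagonist mode: EC80 dopamine added after 180 s compound read.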
TRHR enhancer: allosterically enhances the human TRH receptor. TRHR cells, fluo-8 calcium fluorescence, EC20 TRH enhancement. AID 493056. P34981. hit rate 0.66% among 360,000. enhancement, % at 2 µM; in the data active means enhancement above about 30%
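TRHR-expressing cells loaded with fluo-8 calcium dye were read kinetically (ex 480/em 530) during compound addition, then stimulated with an EC20 of TRH (10 nM final). Enhancement of the Gq-mediated intracellular calcium response was scored.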
D1 potentiator: enhances dopamine response at the human D1 receptor; potentiation, % at 10 µM; HEK293 TREx D1 cells, calcium flux, dopamine EC20 potentiation; AID 504651; hit rate 0.036% among 360,000; P21728; in the data active means potentiation above about 30%
TRHR ag: TRH receptor (human) agonism; P34981; TRHR cells, calcium flux fluo-8, FDSS agonist mode; activation, % at 2 µM; hit rate 0.18% among 360,000; AID 493084
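TRHR-expressing cells, plated overnight in medium with 10% serum, were loaded with fluo-8 calcium dye at room temperature. After a 10 s baseline, library compound was pin-added and calcium release was recorded kinetically (ex 480/em 530) as agonist response.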
LDHA block: blocks human lactate dehydrogenase A | P00338 | activity change, % (values are at about 110 or 230 µM) | purified LDHA, NADH/diaphorase-resazurin fluorescence; stronger effect = lower value | hit rate 0.15% among 480,000 | AID 1347041; in the data active means activity change below about -30%
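Resorufin fluorescence (ex540/em590), read at 0 and 20 min after diaphorase/resazurin addition, reports the NADH left after a 5 min room-temperature reaction of 2 nM human LDH5 with 0.06 mM NADH and 0.2 mM pyruvate.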
Large screens that a line does not name were inactive. Unless noted, no stated cut-off is given here; in the data, active means activation above about 30%; inactive means the rest.

Cc1ccc(O)c(C(=O)c2cc(C#N)c(=O)n(-c3nccs3)c2)c1	D1 ag 331
Cc1cccc(C(=O)NNC(=O)c2ccc3ccccc3c2)c1	LDHA block -38 (no result: D1 ag, D1 antagonist, TRHR enhancer, D1 potentiator, TRHR ag)
COc1cc(/C=C(\C#N)c2nc3ccccc3o2)ccc1O	D1 ag 332, TRHR ag 78
CCOc1ccc(CSC2=NCCN2)cc1Cl	D1 antagonist -35
Cc1ccc(-n2cc(C(=O)c3cc(C)ccc3O)cc(C#N)c2=O)cc1	none (no result: D1 ag, D1 antagonist, TRHR enhancer, D1 potentiator, TRHR ag)
O=C(O)c1cccnc1Nc1cccc(C(F)(F)F)c1	none
COc1ccc(-c2cc(COc3ccc(Cl)cc3)on2)cc1	none (no result: D1 ag, D1 antagonist, TRHR enhancer, D1 potentiator, TRHR ag)
COc1cc(OC)c(-c2nc(-c3ccc(Br)cc3)no2)cc1OC	none (no result: D1 ag, D1 antagonist, TRHR enhancer, D1 potentiator, TRHR ag)
Cc1ccccc1NC(=O)Nc1nnc(Cc2ccc([N+](=O)[O-])cc2)s1	TRHR enhancer 40
CC(=O)c1ccc(NC(=O)Nc2ccc3snnc3c2)cc1	D1 ag 46, D1 antagonist -74
Cc1ccc(C)c(-c2nnc(NC(=O)c3ccc4c(c3)OCCO4)o2)c1	D1 antagonist -37.3
O=C(CC1N=C2c3ccccc3N=C(SCc3cccc(F)c3)N2C1=O)NCc1ccc2c(c1)OCO2 (stereo unspecified)	none
Cc1nn(-c2ccccc2)c(C)c1/C=C/C(=O)OCC(=O)Nc1ccc(S(N)(=O)=O)cc1	D1 antagonist -32 (no result: D1 potentiator)
COc1ccc(C(=O)Nc2oc3c(C)cccc3c(=O)c2-c2ccc(OC)c(OC)c2)cc1OC	none (no result: D1 ag, D1 antagonist, TRHR enhancer, D1 potentiator, TRHR ag)
Cc1cccc(-c2nc(NCCCN3CCOCC3)c3ccccc3n2)c1	D1 ag 50.0
O=C(NC1CCCCC1)C(c1ccccc1)N(Cc1ccco1)C(=O)Cn1cnc2ccccc21 (stereo unspecified)	D1 antagonist -44
O=C(CC(=O)Nc1ccccc1[N+](=O)[O-])Nc1ccccc1[N+](=O)[O-]	D1 antagonist -34
COCC(=O)NC1CCN(CC(=O)Nc2ccc(OC)cc2[N+](=O)[O-])CC1	D1 antagonist -38
CC(C)NC(=O)/C=C/c1ccc(F)cc1	none (no result: D1 ag, D1 antagonist, TRHR enhancer, D1 potentiator, TRHR ag)
COc1cccc(-c2ccc3ncnc(NCc4cccnc4)c3c2)c1	none
Cc1cn2c(=O)cc(COC(=O)COc3ccc(C)c(C)c3)nc2s1	D1 antagonist -38
O=C(O)c1cc(F)c(S(=O)(=O)N2CCN(S(=O)(=O)c3ccc4c(c3)OCCO4)CC2)cc1F	none
CN(CC1CCCN(CCc2ccccc2F)C1)C(=O)c1ccoc1 (stereo unspecified)	none
CCOc1ccc(N(C)S(=O)(=O)c2ccc3[nH]cc(C(=O)NCc4ccccc4)c(=O)c3c2)cc1	TRHR enhancer 37
O=C(O)c1ccc2c(c1)C(=O)N([C@H](Cc1ccc(-c3ccccc3)cc1)C(=O)O)C2=O	D1 antagonist -35.1 (no result: LDHA block)
CCN(CCO)Cc1csc2ccc(C(C)(C)C)cc12	D1 antagonist -82
Cc1ccc(CN(Cc2cc(=O)n3[nH]c(-c4cccc(C)c4)cc3n2)CC(C)C)cc1	none (no result: D1 ag, D1 antagonist, TRHR enhancer, D1 potentiator, TRHR ag)
CC(C)(C)c1ccc(C(=O)NCCCNC(=O)c2ccco2)cc1	none (no result: D1 potentiator)
COc1ccc(-n2c(=O)c3ccc(C(=O)NCc4ccc(C)cc4)cc3n(Cc3ccc(C)cc3)c2=O)cc1	none
Cc1cccc(OCc2nnc(SCC(=O)Nc3cccc(C(=O)N4CCOCC4)c3)n2C)c1	none
O=[N+]([O-])c1ccccc1S(=O)(=O)N1CCN(S(=O)(=O)c2ccc3c(c2)OCCO3)CC1	D1 antagonist -31
CC(=O)Nc1cccc(C(C)NCc2csc(C)n2)c1 (stereo unspecified)	none (no result: D1 ag, D1 antagonist, TRHR enhancer, D1 potentiator, TRHR ag)
COc1ccc(NC(=O)CCSc2nc(-c3ccco3)cc(C(F)(F)F)n2)cc1	none
Cc1ccc2c(CC(=O)Nc3ccc(S(=O)(=O)N4CCCCC4)cc3)coc2c1	D1 antagonist -73
CCOC(=O)/C(C#N)=C\c1cc(C)n(-c2ccccc2)c1C	none
CCOc1ccccc1NC(=O)c1ccc(S(=O)(=O)N2CCCCC2)cc1	TRHR enhancer 32
CCOC(=O)CSc1nnc(CNC(=O)c2ccc(S(=O)(=O)N3CCOCC3)cc2)n1C	none
CCCCC(=O)Nc1ccc(NC(=O)c2ccc([N+](=O)[O-])cc2)cc1OC	none
CCN(C(=O)c1csc(-c2ccco2)n1)C1CC1	none (no result: D1 ag, D1 antagonist, TRHR enhancer, D1 potentiator, TRHR ag)
COc1cccc2cc(-c3ccccc3)c(=O)oc12	D1 antagonist -31
COc1ccc(-c2nc(CN3CCN(C(=O)Nc4ccccc4OC)CC3)c(C)o2)cc1	none (no result: D1 ag, D1 antagonist, TRHR enhancer, D1 potentiator, TRHR ag)
O=C(CSc1nc2ccccc2n1CC(=O)N1CCOCC1)N1CCCC1	D1 antagonist -32
COc1cc(CNCCN2CCOCC2)ccc1OCC(=O)NC(C)(C)C	D1 ag 32
CC(CNC(=O)c1cc(C2CC2)nc2ccccc12)N(C)C (stereo unspecified)	none (no result: D1 ag, D1 antagonist, TRHR enhancer, D1 potentiator, TRHR ag)
